SUMO Mot1 rescue – inhibitors of SUMOylation pathway: yeast Mot1-301 growth rescue; 1% of 320,000 active; growth rescue, % at 18.8 µM; AID 2716; S. cerevisiae Mot1-301 growth rescue, ATP luminescence, 38.5C; percent above DMSO median, 100 means doubled;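 active means every valid replicate shows activation above 250% relative to neutral control wells; inactive means the rest, any valid replicate at or below 250%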;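 further: OY570 slx delta 5 strain wells were the positive control but not used for scaling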
Calb FLC – C. albicans growth modulation with fluconazole; C. albicans CaCi-2 (fluconazole-resistant clinical isolate) + fluconazole, Alamar Blue growth, 48 h; growth inhibition, % (test concentration not listed); 0.57% of 300,000 active; AID 1979;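 active means growth inhibition above about 58% in most replicates, limit read from the data, passing the limit was not always enough; inconclusive means exactly half the replicates above a set limit; inactive means most replicates below a set limit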;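 further: all wells also contain fluconazole at 8 µg/ml as a sub-toxic cotreatment; 0% = median of DMSO wells and 100% = median of geldanamycin control wells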
ATG4B inhibitor – inhibitors of human ATG4B cysteine protease; Q9Y4P1; ATG4B cleavage of LC3-PLA2, NBD-HPC fluorescence, 1 h; inhibition, % at 8.33 µM; 0.51% of 340,000 active; in the data active means inhibition above about 40%
NadD inh – NadD (S. aureus) enzyme inhibition; purified NadD enzyme, colorimetric absorbance read-out; inhibition, % at 20 µM; 0.78% of 360,000 active; AID 602399; in the data active means inhibition above about 26%
FAS TE block – FAS thioesterase (human) inhibition; AID 602261; recombinant FAS-TE, OMFH fluorogenic substrate, fluorescence endpoint; inhibition, % at 15 µM; 0.67% of 360,000 active;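 active means compounds whose normalised, plate-corrected inhibition of enzyme fluorescence in the single-dose primary screen is 50% or more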;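 further: 0% = DMSO with enzyme and 100% = substrate without enzyme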
The depositor's hits bear a star; ? = inconclusive; . = not tested or not shown; + = active, no number. Compounds with a hit are over-represented: about 3.1% of the library has one in this group of screens.

SMILES | SUMO Mot1 rescue | Calb FLC | ATG4B inhibitor | NadD inh | FAS TE block
CC[C@@]12C(=O)N(c3cccc(Br)c3)C(=O)N1[C@H](c1ccc(OC)cc1)[C@@H]1C(=O)N(C(C)(C)C)C(=O)[C@@H]12 | 19 | 24 | -1 | 1 | 14
Cc1ccc(OCCCC(=O)Nc2nc3ccccc3[nH]2)cc1 | . | 110* | 7 | -8 | -5
CCOC(=O)N1C(=O)NC(=O)C1c1ccc(OC)cc1 (configuration not stated) | . | . | 2 | 0 | -6
O=C(Nc1cccc(F)c1)c1ccc2ncsc2c1 | 87 | 111* | -2 | -9 | -5
O=C1C=CC(=O)c2c(O)c(N3CCN(CCO)CC3)c(Cl)c(O)c21 | . | . | 31 | 50* | 1
CCC1(c2ccccc2)NC(=O)N(CC(=O)Nc2ccccc2N2CCCC2)C1=O (configuration not stated) | -5 | -1 | 5 | 1 | -4
COc1ccc(-c2nc(CS(=O)(=O)CC(=O)NCc3ccc(F)cc3)c(C)o2)cc1 | 132 | 0 | 28 | -8 | 1
CC(=O)[C@]1(O)Cc2c(O)c3c(c(O)c2[C@@H](O[C@H]2C[C@H](N)[C@H](O)[C@H](C)O2)C1)C(=O)c1ccccc1C3=O | -20 | 78* | -68 | . | .
Cc1ccc(-c2c(C(=O)O)c(C(=O)O)c3n2CCC3)cc1 | 32 | . | -10 | 0 | -4
CCN(CC)c1ccc(C(=O)N/N=C(\C)c2ccc(O)cc2)cc1 | -5 | -2 | 36 | 4 | -10
Cc1ccc(S(=O)(=O)N2CCN(C(=O)c3ccccc3)C2C(C)C)cc1 (configuration not stated) | 279* | -5 | -3 | -1 | -3
O=C(c1ccc(Cl)cc1)N1CCN(c2ccnc3cc(Cl)ccc23)CC1 | . | 99* | -23 | 0 | 17
Cc1[nH][nH]c(=O)c1C(c1c(C)[nH][nH]c1=O)c1cn(Cc2ccc(Cl)c(Cl)c2)c2ccccc12 | -10 | -11 | 30 | 37* | 7
O=C(NC1CCCCC1)C(c1cccnc1)N(C(=O)c1csnn1)c1ccccc1 (configuration not stated) | 5 | 8 | -2 | -3 | -5
Cc1cc(/C=N/NC(=O)Cn2c3ccccc3c(=O)c3ccccc32)c(C)n1-c1ccc(Cl)cc1 | . | 11 | 19 | 49* | 31
C#CCOCCOCCOCCNc1nc(N2CCOCC2)nc(N2CCN(C(=O)[C@H](Cc3cc4ccccc4[nH]3)n3cc([C@@H](N)CC(C)C)nn3)CC2)n1 | -12 | 14 | -22 | 6 | -6
Cc1ccc(/C=C2\SC(=S)N(CCC(=O)NNC(=O)c3ccccc3O)C2=O)cc1 | -2 | -7 | 0 | 38* | 1
O=C(Nc1ccc2c(c1)nc1n2CCN(C2CCCCC2)C1)c1ccco1 | . | . | 0 | 18 | 4
Cc1oc(-c2cccs2)nc1CN1CCN(CCC(C)C)C(CCO)C1 (configuration not stated) | -5 | 0 | -4 | -1 | -10
O=c1[nH]c(-c2ccccn2)nc(C(F)(F)F)c1Br | 16 | 108* | -7 | 5 | -2
Nc1ccc2cc3[nH]c4cc(N)ccc4c3nc2c1 | . | . | -88 | 54* | -142
O=C(COc1ccc(Cl)cc1Cl)NN1C(=O)/C(=C\c2ccc(Cl)cc2)SC1=S | -9 | -8 | 8 | 33* | 4
Cn1cc(C(F)(F)F)nc1-c1ccc(OCC(O)CNCCOc2ccc(O)c(C(N)=O)c2)cc1 (configuration not stated) | -10 | 5 | -12 | -5 | 3
CCCCCN1CC(=O)N2Cc3[nH]c4ccccc4c3C[C@H]2C1=O | -5 | 10 | -8 | 0 | 0
O=c1nc(/C=C/c2cc([N+](=O)[O-])ccc2Cl)cc(C(F)(F)F)[nH]1 | 11 | 89* | -1 | 19 | 8
SMILES | SUMO Mot1 rescue | Calb FLC | ATG4B inhibitor | NadD inh | FAS TE block
CCC1=NN2C(=N)/C(=C\c3ccc(OCCOc4ccccc4OC)cc3)C(=O)N=C2S1 | -28 | -3 | 3 | 25* | 0
CCCn1c(N)c(C(=O)COC(=O)c2c(C)noc2C)c(=O)n(C)c1=O | 0 | 100* | -12 | 2 | -8
Cc1cccc(NC(=O)CN2C(=O)N/C(=C/c3cc(C)n(C)c3C)C2=O)c1 | . | . | 18 | 30* | 2
CCN(CC)C(=O)CSc1ncnc2sccc12 | 4 | 1 | 1 | 2 | -2
C[C@@H]1C(c2cccc(Cl)c2)=NN(c2ccc(Br)cc2)[C@H]1C(=O)N1CCOC1=O | . | . | 9 | 14 | 56*
CC(=O)c1cccc(NC(=S)NNC(=O)c2ccc(C)c([N+](=O)[O-])c2)c1 | -16 | 7 | 14 | 9 | 13
CCCc1ccc(Oc2cn[nH]c2-c2ccc(O)cc2O)cc1 | 195 | 68* | 17 | 9 | -150
CCCCNCCOCCOc1ccc(F)cc1 | 304* | -13 | -5 | 2 | -7
Cc1noc(C)c1COc1ccc(C(=O)N2CCN(c3ccccc3O)CC2)cc1 | -10 | . | -8 | 0 | 0
CCCS(=O)(=O)N1CCc2ccc(NC(=O)C3CCCO3)cc2C1 (configuration not stated) | -10 | -1 | -4 | 1 | -2
CCN1C(=O)[C@H]2[C@@H](c3ccc(-c4ccc(Cl)c(Cl)c4)cc3)N[C@@](CC(C)C)(C(=O)OC)[C@H]2C1=O | 1 | 4 | 7 | 7 | 42
O=C(Cn1nnc2ccccc21)N/N=C\c1cccs1 | -1 | 2 | -12 | 3 | -9
CC1Sc2ccc(C(=O)Nc3ccccc3OC(F)F)cc2NC1=O (configuration not stated) | -5 | -4 | 9 | 1 | 0
COc1ccc(C(=O)C[n+]2cc(-c3ccc(OC)cc3)n3c2CCCC3)cc1 | 7 | -27 | -6 | 1 | -5
O=C1C2=C(C(c3ccccc3)=NCCN2)C(c2cccc([N+](=O)[O-])c2)N1c1ccccc1 (configuration not stated) | -8 | -5 | 0 | -2 | -1
COc1ccc(NC(=O)c2ccccc2NS(=O)(=O)c2ccc(C)cc2)c([N+](=O)[O-])c1 | 823* | -1 | 2 | 3 | 17
CCNC(=S)NNC(=O)c1cc(-c2ccccc2C)nc2ccccc12 | 0 | 99* | 20 | 6 | -1
OC1(c2ccccc2F)CCN(Cc2nnnn2Cc2ccc(F)cc2)CC1 | 0 | 12 | -2 | -4 | -3
O=C(/C=C/c1ccncc1)c1ccc2c(c1)OCCO2 | 0 | 67* | -8 | -5 | -4
CCCCn1c(CN2CCN(C(=O)OCC)CC2)nc2c1c(=O)n(C)c(=O)n2C | 7 | 102* | 0 | 1 | 10
O=C1[C@H]2[C@@H](c3ccc(F)cc3)N3C(=O)N(c4ccccc4)C(=O)[C@@]3(Cc3ccc(Cl)cc3)[C@H]2C(=O)N1C1CCCCC1 | 8 | 7 | 4 | 10 | 94*
COc1cc(/C=C2/SC(=S)N(CC(=O)Nc3nc4ccccc4s3)C2=O)cc(OC)c1OC | -3 | 29 | 2 | 35* | 4
Cc1c(/C=N\NC(=O)C2COc3ccc(C(C)(C)C)cc3O2)c2ccccc2n1C (configuration not stated) | 110 | -1 | 10 | 22 | 44
S=c1[nH]nc(C2CCCCC2)n1/N=C/c1ccc(Br)cc1 | 1 | 6 | -1 | 3 | 8
Cc1ccc2c(c1)CCCN2S(=O)(=O)c1cccc(C(=O)Nc2ccccc2C(=O)O)c1 | -9 | 26 | . | 7 | 0
CCN(CC)S(=O)(=O)c1ccc(C)c(NC(=O)COC(=O)CCC(=O)c2cccs2)c1 | -16 | . | -10 | 0 | 2

Source: PubChem BioAssay (several laboratories)
